Sampled rows, rich in hits. Any-hit rate of the full collection: about 12%.
G9a inh: qHTS Assay for Inhibitors of Histone Lysine Methyltransferase G9a; Histone-lysine N-methyltransferase EHMT2 (Homo sapiens), Q96KQ7; G9a H3K9 monomethylation, AlphaScreen, 2 h; Potency, µM (highest dose often 102 µM), actives largely listed as inhibitors; 8.8% of 350,000 active; also: nearly all actives have a fitted effect of over 75% in size
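AlphaScreen detection with an anti-monomethyl H3K9 antibody quantified product after a 2 h room-temperature reaction containing 500 nM biotinylated H3K9 peptide, 20 µM SAM and 20 nM enzyme, which had been preincubated 15 min with compound.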
HP1b chromo inh: HTS for Inhibitors of HP1-beta Chromodomain Interactions with Methylated Histone Tails; Chromobox protein homolog 1 (Homo sapiens), P83916; AlphaScreen HP1-beta / biotin-H3K9me3 peptide binding; Potency, µM (top dose mostly 114 µM), hits mostly inhibitors; 0.56% of 390,000 active; also: nearly all actives have a fitted effect of over 70% in size
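HP1-beta protein (50 nM final) preincubated 30 min at room temperature with biotinylated H3(1-18)K9me3 peptide (50 nM) in PBS pH 7.4, 0.01% Tween-20, then compound added for 30 min. AlphaScreen streptavidin donor/nickel chelate acceptor beads (10 ug/mL final), 30 min dark, luminescence read.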
JMJD2A Tudor: qHTS Assay for Inhibitors of JMJD2A-Tudor Domain. Lysine-specific demethylase 4A (Homo sapiens), O75164. AlphaScreen JMJD2A-Tudor / H3K4me3 peptide binding. Potency, µM (top dose mostly 114 µM), most hits filed as inhibitors. 4.4% of 390,000 active; also: nearly all actives have a fitted effect of over 50% in size
Target sequence (O75164 whole entry, looked up, the tested form may be a part): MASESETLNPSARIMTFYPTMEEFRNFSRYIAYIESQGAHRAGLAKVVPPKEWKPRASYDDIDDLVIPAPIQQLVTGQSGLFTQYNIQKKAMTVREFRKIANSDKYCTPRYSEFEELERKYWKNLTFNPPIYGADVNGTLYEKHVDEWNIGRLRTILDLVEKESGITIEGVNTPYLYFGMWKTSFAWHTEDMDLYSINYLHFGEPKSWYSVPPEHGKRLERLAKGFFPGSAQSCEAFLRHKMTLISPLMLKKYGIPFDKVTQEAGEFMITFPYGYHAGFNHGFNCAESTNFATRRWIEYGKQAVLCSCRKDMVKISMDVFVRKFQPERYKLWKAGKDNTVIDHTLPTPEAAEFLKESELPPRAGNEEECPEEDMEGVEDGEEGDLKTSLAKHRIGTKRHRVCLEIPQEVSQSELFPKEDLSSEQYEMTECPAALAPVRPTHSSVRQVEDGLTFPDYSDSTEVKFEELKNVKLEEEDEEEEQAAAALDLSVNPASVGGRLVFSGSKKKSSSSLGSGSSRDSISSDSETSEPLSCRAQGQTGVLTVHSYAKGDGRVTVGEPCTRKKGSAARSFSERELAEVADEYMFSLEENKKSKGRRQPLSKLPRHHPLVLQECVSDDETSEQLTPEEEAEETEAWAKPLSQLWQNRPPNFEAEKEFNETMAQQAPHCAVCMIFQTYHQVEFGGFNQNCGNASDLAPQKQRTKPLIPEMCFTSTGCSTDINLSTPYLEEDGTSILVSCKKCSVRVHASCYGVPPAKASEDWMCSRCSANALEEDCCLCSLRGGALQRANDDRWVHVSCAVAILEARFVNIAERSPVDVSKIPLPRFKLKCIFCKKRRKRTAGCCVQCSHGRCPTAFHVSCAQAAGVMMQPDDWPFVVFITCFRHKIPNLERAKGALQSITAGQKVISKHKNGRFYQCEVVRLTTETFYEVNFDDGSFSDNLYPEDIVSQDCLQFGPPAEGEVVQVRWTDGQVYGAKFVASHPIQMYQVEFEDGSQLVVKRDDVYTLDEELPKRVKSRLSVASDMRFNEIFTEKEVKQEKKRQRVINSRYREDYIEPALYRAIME
BAZ2B inh: qHTS Assay for Inhibitors of BAZ2B. AlphaScreen BAZ2B-H3K14Ac peptide displacement. Potency, µM (series often up to 114 µM), hits mostly inhibitors. AID 504333, 2011. 4.4% of 360,000 active; also: nearly all actives have a fitted effect of over 60% in size
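BAZ2B (50 nM) with biotin-H3(5-23)K14Ac peptide (50 nM) in PBS pH 7.4, 0.01% Tween-20, preformed 30 min, then compound 30 min at room temperature; top concentration 110uM. AlphaScreen streptavidin donor/nickel chelate acceptor beads (10 ug/mL final), 20 min dark, signal read.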
PLK1 PBD block: qHTS for Inhibitors of PLK1-PDB (polo-like kinase 1 - polo-box domain): Primary Screen | Plk1 PBD binding of FITC phosphopeptide, fluorescence polarization | Serine/threonine-protein kinase PLK1 (Homo sapiens), P53350 | Potency, µM, actives largely listed as inhibitors | 2.8% of 360,000 active; also: series mostly up to about 57 µM; nearly all actives have a fitted effect of over 65% in size
PI5P4Ka inh: qHTS for Inhibitors of phosphatidylinositol 5-phosphate 4-kinase (PI5P4K); Phosphatidylinositol 5-phosphate 4-kinase type-2 alpha (Homo sapiens), P48426; PI5P4Kalpha enzyme, ADP-Glo luminescence, 60 min; active compounds read low; max response, %; 1.2% of 330,000 active; AID 652105, 2013; active = max response of -50% or lower; inconclusive = between -30% and -50%; inactive = -30% or higher; also: value at the top dose of about 77 µM
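Single end-point luminescence (ADP-Glo) quantified ADP from PI5P4Kalpha turnover; ATP 5 microM final, 1 h at RT, 0.1% CHAPS and 0.28 mM EGTA in HEPES pH 7.4.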
Of the large screens only hits and unclear results are named; the others gave an inactive call; ! = not confirmed by another sample. Unless noted, calls follow the shape of the dose curve; as a rule, active = well fitted curve in the direction sought with a large enough effect; inconclusive = small, poorly fitted or top-dose-only effect, or another doubt; inactive = no such curve, though single readings can be large; an effect the other way counts as inactive or inconclusive.

O=C(NNC(=O)c1cc2cc3ccccc3nc2s1)c1cccc(Cl)c1	G9a inh 31.6µM, JMJD2A Tudor 50.1µM, PI5P4Ka inh inconclusive
O=C1C=C(c2cccc(CO)c2)C[C@@H](c2ccc3c(c2)OCO3)C1	none
CN1CCN(CC/C=C2/c3ccccc3Sc3ccc(S(=O)(=O)N(C)C)cc32)CC1	G9a inh 50µM!, JMJD2A Tudor inconclusive, BAZ2B inh inconclusive
CCCCN(CCCC)C1=C(C(=O)c2ccccc2)N(C)S(=O)(=O)c2ccccc21	G9a inh inconclusive (no result: PLK1 PBD block, PI5P4Ka inh)
Cc1cc(NC(=O)Cc2cccs2)no1	G9a inh inconclusive, HP1b chromo inh inconclusive, JMJD2A Tudor 18µM, BAZ2B inh 45µM, PLK1 PBD block inconclusive (no result: PI5P4Ka inh)
CCOC(=O)CSc1nc2ccc(NC(=O)c3ccccc3F)cc2s1	none (no result: PLK1 PBD block, PI5P4Ka inh)
Cc1nc2ccc(C(=O)NCCCN3CCCC3=O)cn2c1N(C)C(=O)CCc1ccccc1	none (no result: G9a inh, HP1b chromo inh, JMJD2A Tudor, BAZ2B inh)
CC(C)C[C@H](NC(=O)OC(C)(C)C)c1nnc(SCc2ccccc2)o1	G9a inh inconclusive
CN(C)c1ccc(S(=O)(=O)N2CCCCC2)cc1NC(=O)CN1C(=O)NC2(CCCC2)C1=O	G9a inh 14.1µM
CCOc1ccc(C(=O)CCN2CCCCCC2)cc1	G9a inh 5µM, PLK1 PBD block 11µM
CC1CCN(c2ccc(NC(=O)C3CCCN3S(=O)(=O)c3ccc(F)cc3)cc2)CC1 (stereo not drawn)	G9a inh 10µM, HP1b chromo inh inconclusive, JMJD2A Tudor 40µM, BAZ2B inh 45µM
Cn1c(COc2cccc3cccnc23)nnc1SCC(=O)O	HP1b chromo inh inconclusive, PLK1 PBD block 26.7µM (no result: G9a inh)
Clc1ccc(-c2noc(CN(Cc3ccccn3)CC3CCCO3)n2)cc1 (stereo not drawn)	none
C=CCn1c(O)c(N=NC(=S)Nc2ccccc2F)c2cc(S(=O)(=O)N3CCOCC3)ccc21	G9a inh inconclusive
CC(C)C(NCc1c(Cl)cccc1Cl)C(=O)O (stereo not drawn)	G9a inh 79.4µM (no result: PI5P4Ka inh)
Cc1ccc(NC(=O)C2CCCN(S(=O)(=O)c3ccc4c(c3)oc(=O)n4C)C2)cc1Cl (stereo not drawn)	none (no result: PLK1 PBD block, PI5P4Ka inh)
Cc1cc(/C=C(\C#N)C(=O)O)c(C)n1-c1ccc(Br)cc1	G9a inh 71µM, BAZ2B inh inconclusive, PLK1 PBD block 34µM
CC1(C(=O)Nc2ccc(Cl)c(Cl)c2)CCN1C(=O)CCC1CCCC1 (stereo not drawn)	none (no result: G9a inh, HP1b chromo inh, JMJD2A Tudor, BAZ2B inh)
CCOC(=O)c1c(N)sc2c1CCC(CC)C2 (stereo not drawn)	G9a inh 11µM, HP1b chromo inh inconclusive, PLK1 PBD block inconclusive
COc1cc2ncnc(N(C)Cc3csc(C)n3)c2cc1-c1ccc2c(c1)OCO2	JMJD2A Tudor 8.9µM (no result: G9a inh, HP1b chromo inh, BAZ2B inh, PLK1 PBD block, PI5P4Ka inh)
CC(=N)c1c(O)c2ccccc2oc1=O	none
COc1cc(NC(=O)CSc2nccc(C)n2)c(C(=O)O)cc1OC	G9a inh inconclusive, BAZ2B inh inconclusive
COc1ccc(S(=O)(=O)N(C)C)cc1NC(=O)[C@H](Cc1ccccc1)N1C(=O)c2ccccc2C1=O	G9a inh 50.1µM
CC(Oc1ccc2c3c(c(=O)oc2c1)CCCC3)C(=O)NCC(O)c1ccccc1 (stereo not drawn)	none
CCCCN(Cc1cc2cc(OC)ccc2[nH]c1=O)C(=O)c1ccccn1	G9a inh inconclusive, PLK1 PBD block inconclusive
Cn1cnnc1SCC(=O)N1c2ccccc2-c2c(ssc2=S)C1(C)C	G9a inh inconclusive (no result: HP1b chromo inh, JMJD2A Tudor, PLK1 PBD block, PI5P4Ka inh)
CC(C)(C)c1ccc(C2C3=C(CCCC3=O)NC3=C2C(=O)c2ccccc23)cc1 (stereo not drawn)	G9a inh 40µM, JMJD2A Tudor 25µM, BAZ2B inh inconclusive
COc1ccc(-n2nc3c(N)n[nH]c3cc2=O)cc1	G9a inh 50µM
COc1ccc(N2CCN(C(=O)c3ccc4c(c3)NC(=O)C(CSCc3cccc(F)c3)N4)CC2)cc1 (stereo not drawn)	G9a inh 20µM (no result: HP1b chromo inh, JMJD2A Tudor, PLK1 PBD block, PI5P4Ka inh)
Cc1ccc(C)c(NC(=O)COC(=O)c2cccc(S(=O)(=O)N3CCCC3)c2)c1	none (no result: G9a inh, HP1b chromo inh, JMJD2A Tudor, BAZ2B inh)
CCOC(=O)C1Nc2ccc(Br)cc2C2C=CCC12 (stereo not drawn)	G9a inh 3.5µM, HP1b chromo inh inconclusive, JMJD2A Tudor 40µM, BAZ2B inh 45µM, PLK1 PBD block inconclusive, PI5P4Ka inh inconclusive
OC(c1ccc(Cl)cc1)c1ncc(-c2cccc(F)c2)[nH]1 (stereo not drawn)	none (no result: G9a inh, HP1b chromo inh, JMJD2A Tudor, BAZ2B inh)
Cn1ncc([N+](=O)[O-])c1C(=O)Nc1cccc(Cl)c1	none
Cc1cccc(C)c1NC(=O)C1C(c2ccc3c(c2)OCO3)=Nc2ccccc2N1C(=O)c1cccc2ccccc12 (stereo not drawn)	none (no result: G9a inh, HP1b chromo inh, JMJD2A Tudor, BAZ2B inh)
[O-]/[N+](=C\c1ccccc1)c1ccc(Br)cc1	JMJD2A Tudor inconclusive, BAZ2B inh inconclusive, PLK1 PBD block 15µM
Cc1sc(N)c(C(=O)c2ccccc2Cl)c1C	HP1b chromo inh inconclusive, JMJD2A Tudor inconclusive, BAZ2B inh 44.7µM
Cc1cc2c(cc(C(=O)OCC(=O)NC3CCCCC3)n2C)o1	JMJD2A Tudor 22µM, PLK1 PBD block 27µM (no result: G9a inh, BAZ2B inh)
CCc1ccc(NC(=O)C2CCCN(S(C)(=O)=O)C2)cc1 (stereo not drawn)	PLK1 PBD block 21µM (no result: G9a inh)
CCOC(=O)c1c(NC(=O)CCC(=O)O)sc2c1CCCCC2	G9a inh 7.94µM, HP1b chromo inh inconclusive, JMJD2A Tudor inconclusive, PLK1 PBD block 6.7µM
C=CCn1c(SCC(=O)N2CCOCC2)nc2scc(-c3ccco3)c2c1=O	G9a inh inconclusive, JMJD2A Tudor 28µM, BAZ2B inh inconclusive, PLK1 PBD block inconclusive (no result: PI5P4Ka inh)
COc1ccc(C2c3[nH]c4ccccc4c3CCN2C(=O)c2ccc(=O)n(C)n2)c(F)c1 (stereo not drawn)	JMJD2A Tudor inconclusive, BAZ2B inh inconclusive (no result: G9a inh)
Cc1nnc2sc(-c3ccncc3)nn12	none
N#Cc1ccccc1OCC(=O)OCC(=O)c1ccc2c(c1)NC(=O)CO2	G9a inh 50µM
O=C(Cn1c(=O)n(Cc2ccco2)c(=O)c2c3c(sc21)CCCC3)Nc1ccccc1	HP1b chromo inh inconclusive, PLK1 PBD block inconclusive
CN(C)c1ccc(/C=C/c2nc3ccccc3s2)cc1	HP1b chromo inh 40µM, JMJD2A Tudor 20µM, BAZ2B inh 32µM
CCn1cc(CN2CCc3c([nH]c4ccccc34)C2c2ccc(F)c(OC)c2)c(C)n1 (stereo not drawn)	G9a inh 45µM, HP1b chromo inh inconclusive, JMJD2A Tudor inconclusive, BAZ2B inh 22µM
COc1cccc(NC(=S)NN=C2CCCCCC2)c1	G9a inh 10µM, JMJD2A Tudor inconclusive, BAZ2B inh 56.2µM
COc1ccc2ccccc2c1/C=N\NC(=O)c1cccnc1	none (no result: G9a inh, BAZ2B inh)
O=S(=O)(O)CC(S)CS (stereo not drawn)	none (no result: HP1b chromo inh, JMJD2A Tudor, BAZ2B inh, PLK1 PBD block, PI5P4Ka inh)
CCOC(=O)c1oc2cc(O)ccc2c(=O)c1-c1ccccc1OC	none
O=C(COc1ccccc1)Nc1ccccc1C(=O)OCc1cc(=O)n2nc(C3CC3)sc2n1	none (no result: PLK1 PBD block, PI5P4Ka inh)

Screening results (PubChem BioAssay)
